Results reported in PubChem BioAssay (Tox21).
Records with an inconclusive call do not appear. Calls of active or inactive are those of the source. Unless noted, calls come from the whole dose curve; as a rule, active = well fitted curve in the direction sought with a large enough effect in the repeat runs; inconclusive = weak or mixed curves; inactive = no such curve, though single readings can be large; an effect the other way counts as inactive or inconclusive. Where a SMILES comes first, the peptide text is derived from it. [ ]: non-standard residue; d: D form. pGlu = O=C1CC[C@@H](C(=O)O)N1

How the values were obtained:
[1] = qHTS assay to identify small molecule antagonists of the sonic hedgehog signaling (Shh) pathway (AID 1259369; calls by dose curve; note: nearly all actives have a fitted effect of over 45% in size; note: potency is the fitted concentration of half-maximal effect)
How it was run: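 Luminescence readout: firefly Luc under Gli1 response element in 3T3Gli1-Luc cells (NIH/3T3 clone). Antagonist mode, stimulation by conditioned medium; compound exposure 24hr at 37 C, 5% CO2.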

[2] = biological target: Estrogen receptor beta (Homo sapiens) (UniProt Q92731); test: qHTS assay to identify small molecule agonists of the estrogen receptor beta (ER-beta) signaling pathway (AID 1259377; active = well fitted activation curve with a large enough effect in the signal ratio in the repeat runs, not every such curve was filed as active; the % refers to the signal ratio)
Sequence of Estrogen receptor beta (Homo sapiens) (Q92731 whole entry, looked up): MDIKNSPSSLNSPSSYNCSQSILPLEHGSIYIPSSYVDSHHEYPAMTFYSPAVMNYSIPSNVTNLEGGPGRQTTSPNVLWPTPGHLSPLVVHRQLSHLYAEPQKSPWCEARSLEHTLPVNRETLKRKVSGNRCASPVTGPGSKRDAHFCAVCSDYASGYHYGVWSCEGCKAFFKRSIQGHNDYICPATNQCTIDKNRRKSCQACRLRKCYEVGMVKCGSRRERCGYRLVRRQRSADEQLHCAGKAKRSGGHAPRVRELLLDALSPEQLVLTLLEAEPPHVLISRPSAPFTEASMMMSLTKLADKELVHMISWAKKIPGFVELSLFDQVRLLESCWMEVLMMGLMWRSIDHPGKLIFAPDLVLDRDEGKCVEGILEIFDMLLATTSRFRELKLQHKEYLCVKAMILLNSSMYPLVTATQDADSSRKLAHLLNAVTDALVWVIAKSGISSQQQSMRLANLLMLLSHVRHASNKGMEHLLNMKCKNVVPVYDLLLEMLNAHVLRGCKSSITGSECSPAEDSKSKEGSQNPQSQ
How it was run: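 Beta-lactamase reporter readout: fluorescence of LiveBLAzer B/G FRET substrate after 2 h at room temperature, following 16 h compound treatment of ER-beta-UAS-bla HEK293T cells at 37C in 2% charcoal-stripped FBS medium.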

[3] = biological target: Estrogen receptor beta (Homo sapiens) (UniProt Q92731); test: qHTS assay to identify small molecule antagonists of the estrogen receptor beta (ER-beta) signaling pathway (AID 1259378; active = well fitted inhibition curve with a large enough effect in the signal ratio in the repeat runs, not every such curve was filed as active; the % refers to the signal ratio)
How it was run: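 ER-beta-UAS-bla HEK293T cells in 2% charcoal-stripped FBS medium treated with compound plus 1nM final 17-beta-estradiol for 16 hr at 37C. Beta-lactamase reporter read by FRET substrate fluorescence after 2 hours at room temperature.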

[4] = qHTS assay to identify small molecule agonists of the androgen receptor (AR) signaling pathway in the presence of an antagonist - cell viability counter screen (AID 1259379);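 note: MDA-kb2 human breast cancer cells carrying an MMTV luciferase reporter; series mostly up to about 92 µM; nearly all actives have a fitted effect of over 25% in size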
How it was run: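 Viability counter screen: CellTiter-Fluor fluorescence, measured in the same wells as the luciferase read-out. MDA-kb2 cells, 3,000/well, with nilutamide at 3.0uM final and compounds at 15 concentrations, 16 hr at 37C, 0% CO2.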

[5] = qHTS assay to identify small molecule agonists of the estrogen receptor beta (ER-beta) signaling pathway - cell viability counter screen (AID 1259380); note: nearly all actives have a fitted effect of over 30% in size
How it was run: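 Luminescence read-out (CellTiter-Glo, 30 min, room temp) taken in the same wells as the beta-lactamase reporter assay; ER-beta-UAS-bla HEK293T cells exposed to DMSO-dissolved compounds for 16 hr at 37C in 2% charcoal-stripped FBS medium.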

[6] = qHTS assay to identify small molecule antagonists of the estrogen receptor beta (ER-beta) signaling pathway - cell viability counter screen (AID 1259382); note: series mostly up to about 92 µM; nearly all actives have a fitted effect of over 55% in size
How it was run: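 Luminescent ATP read-out (CellTiter-Glo, 30 min, RT) taken in the same wells as the bla reporter assay. HEK293T ER-beta-UAS-bla cells in 2% charcoal-stripped FBS were exposed to compounds with 1nM E2 for 16 hr at 37C.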

[7] = biological target: Estrogen receptor (Homo sapiens) (UniProt P03372); test: qHTS assay to identify small molecule agonists of the estrogen receptor alpha (ER-alpha) signaling pathway in the presence of an antagonist (AID 1259383; calls by dose curve; note: top concentration of the series differs between compounds; nearly all actives have a fitted effect of over 15% in size)
Sequence of Estrogen receptor (Homo sapiens) (P03372 whole entry, looked up): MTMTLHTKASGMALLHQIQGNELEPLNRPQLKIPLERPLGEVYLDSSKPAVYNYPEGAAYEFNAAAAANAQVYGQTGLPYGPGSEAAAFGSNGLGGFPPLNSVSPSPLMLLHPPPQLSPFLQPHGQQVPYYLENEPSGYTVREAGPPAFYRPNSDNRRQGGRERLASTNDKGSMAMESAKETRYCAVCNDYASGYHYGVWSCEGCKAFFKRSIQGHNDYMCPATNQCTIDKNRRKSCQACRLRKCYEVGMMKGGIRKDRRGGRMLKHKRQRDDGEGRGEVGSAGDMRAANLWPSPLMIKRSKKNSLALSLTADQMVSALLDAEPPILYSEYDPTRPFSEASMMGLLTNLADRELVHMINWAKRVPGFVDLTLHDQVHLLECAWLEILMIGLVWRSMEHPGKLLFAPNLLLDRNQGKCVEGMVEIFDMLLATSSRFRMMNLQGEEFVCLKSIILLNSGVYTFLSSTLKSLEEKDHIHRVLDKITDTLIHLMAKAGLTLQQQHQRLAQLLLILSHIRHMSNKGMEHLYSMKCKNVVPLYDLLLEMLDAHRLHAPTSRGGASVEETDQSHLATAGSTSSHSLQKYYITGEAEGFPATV
How it was run: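 Luciferase luminescence (ONE-Glo, 30min at room temperature) measured in VM7Luc4E2 cells after 22hr compound exposure at 15 concentrations, with 10.0nM ICI-182,780 final present; cells express endogenous ER-alpha and carry four EREs upstream of luciferase.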

[8] = qHTS assay to identify small molecule agonists or antagonists of the thyroid stimulating hormone receptor (TSHR) signaling pathway - wild type cell line counter screen (AID 1259384; calls by dose curve)
How it was run: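 Wild-type Hek293 cells, 800/well, 18 h at 37C, then compound with Ro20-1724 for 30 min RT. cAMP by HTRF (cAMP-d2/anti-cAMP cryptate), 1 h RT, fluorescence read. 15 concentrations, triplicates.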

[9] = biological target: Thyrotropin receptor (Homo sapiens) (UniProt P16473); test: qHTS assay to identify small molecule antagonists of the thyroid stimulating hormone receptor (TSHR) signaling pathway (AID 1259385; calls by dose curve; note: nearly all actives have a fitted effect of over 20% in size)
Sequence of Thyrotropin receptor (Homo sapiens) (P16473 whole entry, looked up): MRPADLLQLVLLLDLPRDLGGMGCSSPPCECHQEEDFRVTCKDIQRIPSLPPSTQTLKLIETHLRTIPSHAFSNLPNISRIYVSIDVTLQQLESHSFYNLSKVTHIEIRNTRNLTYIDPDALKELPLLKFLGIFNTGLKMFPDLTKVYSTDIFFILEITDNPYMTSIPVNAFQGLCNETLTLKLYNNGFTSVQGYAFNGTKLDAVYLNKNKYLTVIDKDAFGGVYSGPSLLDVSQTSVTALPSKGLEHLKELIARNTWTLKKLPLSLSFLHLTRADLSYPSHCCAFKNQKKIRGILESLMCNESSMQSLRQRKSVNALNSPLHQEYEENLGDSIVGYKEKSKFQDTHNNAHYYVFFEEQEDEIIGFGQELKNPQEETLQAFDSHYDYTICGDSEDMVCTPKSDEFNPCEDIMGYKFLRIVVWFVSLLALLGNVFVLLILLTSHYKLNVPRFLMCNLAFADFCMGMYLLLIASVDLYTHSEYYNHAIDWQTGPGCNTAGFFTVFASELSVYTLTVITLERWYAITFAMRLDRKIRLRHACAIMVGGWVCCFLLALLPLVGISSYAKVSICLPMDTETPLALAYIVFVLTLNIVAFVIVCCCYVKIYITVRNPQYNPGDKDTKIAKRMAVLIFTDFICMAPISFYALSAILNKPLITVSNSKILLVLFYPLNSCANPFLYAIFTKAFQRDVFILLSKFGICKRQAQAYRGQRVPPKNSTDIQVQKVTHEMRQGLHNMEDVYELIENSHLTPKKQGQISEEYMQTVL
How it was run: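 TSHR-HEK293 cells (800/well) plated 18 h, then compounds with Ro20-1724 and TSH at 1.5 ng/mL final, 30 min at room temperature. cAMP quantified by HTRF (cAMP-d2/anti-cAMP-cryptate, 1 h); 15 concentrations in triplicate.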

[10] = qHTS assay to identify small molecule agonists of the estrogen receptor alpha (ER-alpha) signaling pathway in the presence of an antagonist - cell viability counter screen (AID 1259386);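 note: series mostly up to about 92 µM; cells exposed to compounds for 22 h at 37 °C before the viability read; nearly all actives have a fitted effect of over 30% in size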
How it was run: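 Read-out: CellTiter-Fluor fluorescence after 1hr reagent incubation, measured in the same wells as the luciferase readout. VM7Luc4E2 cells were exposed to 15 compound concentrations with 10.0nM ICI-182,780 for 22hr at 37C.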

[11] = biological target: Progesterone receptor (Homo sapiens) (UniProt P06401); test: qHTS assay to identify small molecule agonists of the progesterone receptor (PR) signaling pathway (AID 1346784; calls by dose curve; note: nearly all actives have a fitted effect of over 30% in size)
Sequence of Progesterone receptor (Homo sapiens) (P06401 whole entry, looked up): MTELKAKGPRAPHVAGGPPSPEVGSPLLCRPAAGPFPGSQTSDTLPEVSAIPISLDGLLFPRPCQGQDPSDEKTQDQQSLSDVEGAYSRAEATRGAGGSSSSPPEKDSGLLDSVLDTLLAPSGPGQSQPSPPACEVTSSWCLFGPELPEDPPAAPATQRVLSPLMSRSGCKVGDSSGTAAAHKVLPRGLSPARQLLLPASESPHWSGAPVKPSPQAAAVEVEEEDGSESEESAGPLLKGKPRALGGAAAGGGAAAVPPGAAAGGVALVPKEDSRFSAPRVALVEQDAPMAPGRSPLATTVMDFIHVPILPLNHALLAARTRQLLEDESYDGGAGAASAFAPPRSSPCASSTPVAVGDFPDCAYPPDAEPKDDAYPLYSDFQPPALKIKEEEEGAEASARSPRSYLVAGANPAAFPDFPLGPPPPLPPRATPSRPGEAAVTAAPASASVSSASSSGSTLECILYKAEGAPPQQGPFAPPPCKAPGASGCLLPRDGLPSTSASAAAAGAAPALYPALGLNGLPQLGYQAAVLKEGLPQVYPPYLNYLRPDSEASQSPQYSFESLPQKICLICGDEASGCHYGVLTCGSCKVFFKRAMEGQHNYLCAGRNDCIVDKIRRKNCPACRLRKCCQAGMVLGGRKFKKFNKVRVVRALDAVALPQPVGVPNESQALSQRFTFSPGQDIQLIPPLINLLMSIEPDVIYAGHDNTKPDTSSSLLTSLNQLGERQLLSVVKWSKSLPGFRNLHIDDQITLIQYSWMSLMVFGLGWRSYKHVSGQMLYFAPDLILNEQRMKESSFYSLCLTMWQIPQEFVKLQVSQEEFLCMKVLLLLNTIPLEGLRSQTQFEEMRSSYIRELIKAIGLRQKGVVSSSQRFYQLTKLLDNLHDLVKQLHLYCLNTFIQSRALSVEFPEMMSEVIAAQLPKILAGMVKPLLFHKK
How it was run: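 HEK 293T PR-UAS-bla reporter cells, 2% charcoal-stripped FBS; 6 hr settle at 37C/5% CO2, compound (DMSO) 16 hr, LiveBLAzer B/G FRET substrate 2 hr RT, fluorescence intensity read.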

[12] = qHTS assay to identify small molecule antagonists of the progesterone receptor (PR) signaling pathway - cell viability counter screen (AID 1346798); note: series mostly up to about 92 µM; nearly all actives have a fitted effect of over 50% in size
How it was run: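 Luminescence readout (CellTiter-Glo, 30 min, RT) of viability in PR-UAS-bla HEK293T cells exposed to compound and R5020 agonist for 16 hr at 37C, 5% CO2; run in the same wells as the beta-lactamase reporter read.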

[13] = qHTS assay to identify small molecule agonists of the progesterone receptor (PR) signaling pathway - cell viability counter screen (AID 1346799; calls by dose curve; note: nearly all actives have a fitted effect of over 45% in size)
How it was run: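 HEK293T PR-UAS-bla, 3,000 cells/well, 2% charcoal-stripped FBS; 6 h settle, compound 16 h at 37C/5% CO2; LiveBLAzer 2 h RT, then CellTiter-Glo 30 min RT, luminescence read.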

[14] = qHTS assay to identify small molecule agonists of the TGF-beta/Smad signaling pathway - cell viability counter screen (AID 1346829); note: top concentration of the series differs between compounds; nearly all actives have a fitted effect of over 45% in size
How it was run: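 Compound-treated SBE-bla HEK 293T cells (5 hr, 37 C) were assessed for viability with CellTiter-Glo in parallel with the reporter read.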

[15] = qHTS assay to identify small molecule agonists of the TGF-beta/Smad signaling pathway (AID 1346859; active = well fitted activation curve with a large enough effect in the signal ratio in the repeat runs, not every such curve was filed as active; the % refers to the signal ratio; note: series mostly up to about 77 µM)
How it was run: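 Read-out: fluorescence at 460 and 530 nm (405 nm excitation) after a 2 hr room-temperature incubation with beta-lactamase FRET substrate. SBE-bla HEK 293T cells had been treated with test compounds for 5 hr at 37 C.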

[16] = biological target: Thyrotropin-releasing hormone receptor (Homo sapiens) (UniProt P34981); test: qHTS assay to identify small molecule antagonists of the thyrotropin-releasing hormone receptor (TRHR) signaling pathway (AID 1346877; active = well fitted inhibition curve with a large enough effect in the repeat runs, not every such curve was filed as active; note: series mostly up to about 51 µM)
Sequence of Thyrotropin-releasing hormone receptor (Homo sapiens) (P34981 whole entry, looked up): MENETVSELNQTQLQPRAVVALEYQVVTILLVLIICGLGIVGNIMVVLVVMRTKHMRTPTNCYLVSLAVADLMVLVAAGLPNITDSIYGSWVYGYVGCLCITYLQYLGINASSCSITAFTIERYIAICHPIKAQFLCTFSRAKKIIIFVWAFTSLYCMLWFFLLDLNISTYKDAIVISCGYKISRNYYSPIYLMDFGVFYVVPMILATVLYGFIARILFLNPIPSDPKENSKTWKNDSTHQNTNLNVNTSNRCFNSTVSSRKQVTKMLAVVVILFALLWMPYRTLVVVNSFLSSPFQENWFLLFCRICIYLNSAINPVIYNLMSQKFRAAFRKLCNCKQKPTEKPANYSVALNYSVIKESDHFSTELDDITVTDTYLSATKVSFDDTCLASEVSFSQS
How it was run: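 HEK293/TRHR cells, 18 h, 37 °C; Ca2+ dye 2 h; cpd 5 min RT; TRH 1 nM final; fluorescence read 3 min, 1 s intervals; 15 concs, triplicate.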

[17] = biological target: Thyrotropin-releasing hormone receptor (Homo sapiens) (UniProt P34981); test: qHTS assay to identify small molecule agonists of the thyrotropin-releasing hormone receptor (TRHR) signaling pathway (AID 1346891; calls by dose curve;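 note: HEK293 cells expressing TRHR with calcium dye readout; series mostly up to about 58 µM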)
How it was run: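 HEK293/TRHR cells, 1500 per well, 18 h 37 °C; Ca dye 2 h 37 °C; pin-tool compound addition (agonist mode); kinetic fluorescence 3 min, 1 s reads; 15 concentrations, triplicate.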

[18] = biological target: Progesterone receptor (Homo sapiens) (UniProt P06401); test: qHTS assay to identify small molecule antagonists of the progesterone receptor (PR) signaling pathway (AID 1346795; active = well fitted inhibition curve with a large enough effect in the signal ratio in the repeat runs, not every such curve was filed as active; the % refers to the signal ratio)
How it was run: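 Beta-lactamase reporter, HEK293T PR-UAS-bla line; 2% charcoal-stripped FBS; 6 hr pre-incubation, 37C/5% CO2. Compound + R5020 1 nM final, 16 hr. LiveBLAzer B/G FRET substrate, 2 hr RT; fluorescence intensity read.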

[19] = qHTS assay to identify small molecule antagonists of the TGF-beta/Smad signaling pathway - cell viability counter screen (AID 1346824); note: nearly all actives have a fitted effect of over 50% in size
How it was run: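 SBE-bla HEK 293T cells, incubated overnight, then compound plus 0.25 ng/mL TGF-beta1 (stock added) for 5 hr at 37 C. Viability was read in the same wells by CellTiter-Glo luminescence after 30 min at room temperature.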

[20] = biological target: Androgen receptor (Homo sapiens) (UniProt P10275); test: qHTS assay to identify small molecule agonists of the androgen receptor (AR) signaling pathway in the presence of an antagonist (AID 1259381; calls by dose curve; note: nearly all actives have a fitted effect of over 15% in size)
Sequence of Androgen receptor (Homo sapiens) (P10275 whole entry, looked up): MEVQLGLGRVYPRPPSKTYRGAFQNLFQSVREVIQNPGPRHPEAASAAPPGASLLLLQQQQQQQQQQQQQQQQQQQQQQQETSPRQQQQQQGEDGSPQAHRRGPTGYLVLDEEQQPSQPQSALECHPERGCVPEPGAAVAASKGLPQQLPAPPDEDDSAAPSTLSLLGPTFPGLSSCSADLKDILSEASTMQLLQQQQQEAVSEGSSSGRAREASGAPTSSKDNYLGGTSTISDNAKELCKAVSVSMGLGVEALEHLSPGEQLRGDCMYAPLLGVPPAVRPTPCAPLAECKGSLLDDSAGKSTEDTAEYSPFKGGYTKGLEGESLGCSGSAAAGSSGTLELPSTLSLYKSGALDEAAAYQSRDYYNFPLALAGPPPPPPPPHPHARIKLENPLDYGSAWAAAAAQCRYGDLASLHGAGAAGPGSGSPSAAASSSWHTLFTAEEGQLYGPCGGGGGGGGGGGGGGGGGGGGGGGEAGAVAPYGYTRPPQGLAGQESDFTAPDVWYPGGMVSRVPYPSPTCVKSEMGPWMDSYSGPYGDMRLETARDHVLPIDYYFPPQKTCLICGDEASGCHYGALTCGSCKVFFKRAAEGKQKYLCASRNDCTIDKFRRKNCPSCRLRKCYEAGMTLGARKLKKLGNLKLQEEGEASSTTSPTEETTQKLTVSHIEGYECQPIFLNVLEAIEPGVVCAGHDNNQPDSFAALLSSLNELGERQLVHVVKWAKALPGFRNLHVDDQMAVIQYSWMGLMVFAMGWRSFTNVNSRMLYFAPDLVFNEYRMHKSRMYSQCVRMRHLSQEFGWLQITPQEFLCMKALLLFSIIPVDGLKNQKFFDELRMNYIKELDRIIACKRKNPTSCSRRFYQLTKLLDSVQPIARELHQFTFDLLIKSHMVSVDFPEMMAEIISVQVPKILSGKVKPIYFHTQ
How it was run: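 Luciferase read-out (ONE-Glo, 30min room temperature) in MDA-kb2 MMTV-reporter cells; agonist mode run in presence of AR antagonist nilutamide, 3.0uM final. Compounds tested as 15-point series, 16hr exposure at 37C, 0% CO2.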

Measured: Potency

CC1(C)OC[C@@H](COC(=O)CCc2ccc(OC[C@@H](O)CNCCNC(=O)N3CCOCC3)cc2)O1
not listed: [18] | [19] | [20]
inactive: all other assays above

CCCCOCCOC(=O)CCCCCCCCC(=O)OCCOCCCC
active: [1] 30.6 µM
not listed: [7] | [19] | [20]
inactive: all other assays above

OCCCCCO
not listed: [7] | [12] | [20]
inactive: all other assays above

O=C(CO)[C@@H](O)[C@H](O)[C@@H](O)CO
not listed: [7] | [20]
inactive: all other assays above

CC(C)CC(C)(N)C#N (centres undefined)
not listed: [7] | [12] | [20]
inactive: all other assays above

C=CC(=O)OCCCl
not listed: [12] | [18] | [19] | [20]
inactive: all other assays above

[K+]
not listed: [14] | [20]
inactive: all other assays above

CCNC(=O)[C@@H]1CCCN1C(=O)[C@H](CCCN=C(N)N)NC(=O)[C@H](CC(C)C)NC(=O)CNC(=O)[C@H](Cc1ccc(O)cc1)NC(=O)[C@H](CO)NC(=O)[C@H](Cc1c[nH]c2ccccc12)NC(=O)[C@H](Cc1cnc[nH]1)NC(=O)[C@@H]1CCC(=O)N1 ([pGlu]HWSYGLRP-NHEt)
not listed: [16] | [17] | [18] | [20]
inactive: all other assays above

CCCCCCCCN1CCCC1=O
not listed: [7] | [12] | [20]
inactive: all other assays above

O=C(O)CCSCCC(=O)O
not listed: [16] | [17] | [20]
inactive: all other assays above

CCCCCCC1CCC(=O)O1 (centres undefined)
not listed: [20]
inactive: all other assays above

CN(C)[C@@H]1C(=O)C(C(=O)NCN2CCCC2)=C(O)[C@@]2(O)C(=O)C3=C(O)c4c(O)cccc4[C@@](C)(O)C3C[C@@H]12 (some centres undefined)
not listed: [7] | [17] | [20]
inactive: all other assays above

CCOCC(C)O (centres undefined)
not listed: [20]
inactive: all other assays above

CCCCc1ccc2c(n1)[C@@H](c1ccc(OC)cc1C[C@H](C)C(=O)O)[C@H](C(=O)O)[C@H]2c1ccc2c(c1)OCO2
not listed: [9] | [12] | [16] | [17] | [18] | [20]
inactive: all other assays above

C=C(C)C(=O)OCC(O)CO (centres undefined)
not listed: [7] | [20]
inactive: all other assays above

CCOC(=O)C(=O)CCCCCCl
not listed: [9] | [15] | [18]
inactive: all other assays above
